# Source: the supplement of paper PMC10933113
# Where a name gives a salt, the structure may show the parent alone. ± gives the uncertainty stated by the source.
# Columns and labels:
# THP-1 [1] = experiment: CD86 surface expression induction over DMSO control (% over DMSO); higher = stronger dendritic cell activation; conditions: exposure time: 24 h
# Experimental: (§1)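 hCLAT-like CD54 and CD86 surface expression on THP1 cells after 24 h exposure at a single concentration (highest non-cytotoxic concentration, or 100-200 µM if not cytotoxic). Flow cytometry (iQue) was run on 5,000 live cells.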
# [2] = system: KeratinoSens (HaCaT ARE-luciferase) cells; experiment: Nrf2/ARE luciferase activation call in qHTS KeratinoSens assay (1 = active, 0 = inactive)
# THP-1 [3] = experiment: CD54 surface expression induction over DMSO control (% over DMSO); higher = stronger dendritic cell activation; conditions: exposure time: 24 h
# Experimental: as §1;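 active = curve rank above 3; inactive = curve rank 0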
structure (smiles),measurement,setting,value
"COc1cc(C(C)(C)C)c(O)c(C(C)(C)C)c1 [2,6-Di-tert-butyl-4-methoxyphenol] (200 µM)",CD86 surface expression induction,THP-1 [1],18.9 ± 43
O=C(Nc1ccccc1)c1cc([N+](=O)[O-])ccc1Cl [2-Chloro-5-nitro-N-phenylbenzamide] (200 µM),CD86 surface expression induction,THP-1 [1],31.1 ± 7.1
"C/C=C/C=C/C=O [2,4-Hexadienal] (200 µM)",CD86 surface expression induction,THP-1 [1],4.48 ± 7.5
c1ccc2cc3c(ccc4ccccc43)cc2c1 [Benz(a)anthracene] (200 µM),CD86 surface expression induction,THP-1 [1],-20.1 ± 26
CCCCCCC(C)O (stereo not drawn) [2-Octanol] (200 µM),CD86 surface expression induction,THP-1 [1],0.56 ± 6.7
CC(=O)C1(C)CC2=C(CCCC2(C)C)CC1C (stereo not drawn) (100 µM),CD86 surface expression induction,THP-1 [1],9.62 ± 13
O=C(/C=C/C=C/c1ccc2c(c1)OCO2)N1CCCCC1 [Piperine] (100 µM),CD86 surface expression induction,THP-1 [1],-4.64 ± 6.3
CC(=O)c1ccc2c(c1)N(CCCN(C)C)c1ccccc1S2.O=C(O)/C=C\C(=O)O,Nrf2/ARE luciferase activation call,[2],not active ARE inducer (skin sensitizer alert) (inactive)
CCCCC1C(=O)N(c2ccccc2)N(c2ccc(O)cc2)C1=O (stereo not drawn) [Oxyphenbutazone] (10 µM),CD86 surface expression induction,THP-1 [1],24.6 ± 15
CCCCCCCCCCCCCC[N+](C)(C)C [Tetradonium bromide] (10 µM),CD86 surface expression induction,THP-1 [1],53 ± 19
CCN(CC)CCSC(=O)C(c1ccccc1)c1ccccc1 [Thiphenamil] (200 µM),CD86 surface expression induction,THP-1 [1],107 ± 65
CC(C)=CCOc1ccc(/C=C/C(=O)c2ccc(OCC=C(C)C)cc2OCC(=O)O)cc1 [Sofalcone] (100 µM),CD86 surface expression induction,THP-1 [1],-6.95 ± 7.2
CNc1ccc(O)cc1 [4-(Methylamino)phenol Sulfate] (10 µM),CD86 surface expression induction,THP-1 [1],37.1 ± 4.6
CCCOc1ccc2[nH]c(NC(=O)OC)nc2c1 [Oxibendazole] (100 µM),CD86 surface expression induction,THP-1 [1],-3.54 ± 40
Cc1occc1S [2-Methyl-3-furanthiol] (200 µM),CD86 surface expression induction,THP-1 [1],33 ± 9.3
Oc1c(Br)cc(Br)c2cccnc12 [Broxyquinoline] (100 µM),CD86 surface expression induction,THP-1 [1],57.8 ± 75
Oc1ccc2cc(SSc3ccc4cc(O)ccc4c3)ccc2c1 [6-Hydroxy-2-naphthyl disulfide] (100 µM),CD86 surface expression induction,THP-1 [1],67.2 ± 57
Nc1ccc(/N=N/c2ccccc2)c(N)n1 [Phenazopyridine hydrochloride] (100 µM),CD86 surface expression induction,THP-1 [1],-8.42 ± 5.7
CCOC(=O)CCC(=O)OCC [Diethyl butanedioate] (200 µM),CD86 surface expression induction,THP-1 [1],-4.2 ± 3.3
CN(CCOc1ccc(CC2SC(=O)NC2=O)cc1)c1ccccn1.O=C(O)/C=C\C(=O)O (stereo not drawn),Nrf2/ARE luciferase activation call,[2],not active ARE inducer (skin sensitizer alert) (inactive)
Cc1ccc(O)c(-n2nc3ccccc3n2)c1 [2-(2H-Benzotriazol-2-yl)-4-methylphenol] (100 µM),CD86 surface expression induction,THP-1 [1],-18.9 ± 28
O=C(Nc1ncc([N+](=O)[O-])s1)c1cccs1 [Tenonitrozole] (10 µM),CD86 surface expression induction,THP-1 [1],-9.19 ± 11
CCC1=C[C@@H]2C[N@](C1)Cc1c([nH]c3ccccc13)[C@@](C(=O)OC)(c1cc3c(cc1OC)N(C)[C@H]1[C@@](O)(C(=O)OC)[C@H](OC(C)=O)[C@]4(CC)C=CCN5CC[C@]31[C@@H]54)C2.O=C(O)C(O)C(O)C(=O)O.O=C(O)C(O)C(O)C(=O)O,Nrf2/ARE luciferase activation call,[2],active ARE inducer (skin sensitizer alert)
CC(C)(C)c1ccc(C(=O)CCCCl)cc1 [4'-Tert-butyl-4-chlorobutyrophenone] (100 µM),CD86 surface expression induction,THP-1 [1],-2.04 ± 0.44
[Cl][Bi]([Cl])([c]1ccccc1)([c]1ccccc1)[c]1ccccc1 [Triphenylbismuthine dichloride] (10 µM),CD86 surface expression induction,THP-1 [1],53 ± 6.3
CC[C@@]1(O)C(=O)OCc2c1cc1n(c2=O)Cc2c-1nc1ccccc1c2/C=N/OC(C)(C)C [Gimatecan] (10 µM),CD86 surface expression induction,THP-1 [1],25.6 ± 10
"NC(=S)NC(N)=S [2,4-Dithiobiuret] (200 µM)",CD86 surface expression induction,THP-1 [1],26.6 ± 0.3
Cc1c(C)n(CCN(C)C)c2ccc(C(=O)OCCN(C)C)cc12 [Amindocate] (100 µM),CD86 surface expression induction,THP-1 [1],1.11 ± 2.2
same,CD54 surface expression induction,THP-1 [3],-6.56 ± 2.9
"c1ccc(SCCSc2ccccc2)cc1 [1,2-Bis(phenylthio)ethane] (100 µM)",CD86 surface expression induction,THP-1 [1],-2.45 ± 2.3
CN(C)CCOC(C)(c1ccccc1)c1ccccn1.O=C(O)CCC(=O)O (stereo not drawn),Nrf2/ARE luciferase activation call,[2],not active ARE inducer (skin sensitizer alert) (inactive)
C[C@@H](C1=C(CCN(C)C)Cc2ccccc21)c1ccccn1.O=C(O)/C=C\C(=O)O,Nrf2/ARE luciferase activation call,[2],not active ARE inducer (skin sensitizer alert) (inactive)
CCCCc1ccc2[nH]c(NC(=O)OC)nc2c1 [Parbendazole*] (200 µM),CD86 surface expression induction,THP-1 [1],65.8 ± 110
NC(=O)n1c(O)c(C(=O)c2cccs2)c2cc(Cl)ccc21 [Tenidap*] (200 µM),CD86 surface expression induction,THP-1 [1],98.4 ± 52
CCCCCC[n+]1ccccc1.O=S(=O)([O-])C(F)(F)F,Nrf2/ARE luciferase activation call,[2],not active ARE inducer (skin sensitizer alert) (inactive)
"CC(C)c1ccc2cc(C(C)C)ccc2c1 [2,6-Diisopropylnaphthalene] (200 µM)",CD54 surface expression induction,THP-1 [3],10.1 ± 1.7
Oc1c(I)cc(Cl)c2cccnc12 [Clioquinol] (100 µM),CD86 surface expression induction,THP-1 [1],64.9 ± 88
same,CD54 surface expression induction,THP-1 [3],141 ± 67
Nc1ccc2cc3ccccc3cc2c1 [2-Aminoanthracene] (200 µM),CD54 surface expression induction,THP-1 [3],-52.5 ± 1.6
CCCCCCCC(=O)Oc1c(Br)cc(C#N)cc1Br [Bromoxynil octanoate] (100 µM),CD54 surface expression induction,THP-1 [3],-3.81 ± 2.4
CO[C@@H]1[C@H](OC(=O)/C=C/C=C/C=C/C=C/C(=O)O)CC[C@]2(CO2)[C@H]1[C@@]1(C)O[C@@H]1CC=C(C)C [Fumagillin] (100 µM),CD54 surface expression induction,THP-1 [3],4.2 ± 4.4
"C=CC(=O)OCCCCCCOC(=O)C=C [1,6-Hexanediol diacrylate] (100 µM)",CD86 surface expression induction,THP-1 [1],24.1 ± 16
same,CD54 surface expression induction,THP-1 [3],-4.54 ± 2.9
Cc1c(C)n(Cc2ccccc2)c2ccc(C(=O)OCCN(C)C)cc12 [Indocate] (200 µM),CD54 surface expression induction,THP-1 [3],30.6 ± 5
NC(=O)N/N=C/c1ccc([N+](=O)[O-])o1 [Nitrofurazone] (200 µM),CD86 surface expression induction,THP-1 [1],5.94 ± 3.7
same,CD54 surface expression induction,THP-1 [3],15.9 ± 5.6
CC/C=C\C/C=C\C/C=C\CCCCCCCC(=O)OCC [Ethyl linolenate] (10 µM),CD54 surface expression induction,THP-1 [3],-3.84 ± 2.1
CC(C)C[C@H](NC(=O)[C@H](Cc1ccccc1)NC(=O)c1cnccn1)B(O)O [Bortezomib] (10 µM),CD54 surface expression induction,THP-1 [3],28.8 ± 9.9
CC(C)NC(=O)c1ccc(C=O)cc1 [N-isopropyl-4-formylbenzamide] (100 µM),CD54 surface expression induction,THP-1 [3],-11.6 ± 1.7
C=CC(C)(CCC=C(C)C)OC(=O)CC(C)C (stereo not drawn) [Linalyl isovalerate] (200 µM),CD86 surface expression induction,THP-1 [1],4.35 ± 0.78
same,CD54 surface expression induction,THP-1 [3],16.3 ± 11
COc1cc(/C=C2\CCC/C(=C\c3ccc(O)c(OC)c3)C2=O)ccc1O [Cyclovalone] (10 µM),CD54 surface expression induction,THP-1 [3],-1.01 ± 3
CO[C@@]12[C@H](COC(N)=O)C3=C(C(=O)C(C)=C(N)C3=O)N1C[C@@H]1N[C@@H]12 [Mitomycin C] (100 µM),CD54 surface expression induction,THP-1 [3],55.6 ± 52
O=C(NS(=O)(=O)/C=C/c1ccccc1)c1ccc(F)cc1Cl (200 µM),CD54 surface expression induction,THP-1 [3],1.54 ± 2.2
CCCCCCCCCCCCOCCO [2-(Dodecyloxy)ethanol] (200 µM),CD54 surface expression induction,THP-1 [3],34.2 ± 20
O=C1OC(OC(=O)c2cccnc2Nc2cccc(C(F)(F)F)c2)c2ccccc21 (stereo not drawn) [Talniflumate] (100 µM),CD54 surface expression induction,THP-1 [3],1.7 ± 0.62
C=C1CC[C@H](O)C/C1=C/C=C1\CCC[C@]2(C)[C@@H]([C@H](C)/C=C/[C@H](C)C(C)C)CC[C@@H]12 [Ergocalciferol*] (100 µM),CD54 surface expression induction,THP-1 [3],108 ± 7.2
CCCCCCCCCCCCCCCC[N+](C)(C)Cc1ccccc1 [Benzylhexadecyldimethylammonium chloride] (10 µM),CD54 surface expression induction,THP-1 [3],20.1 ± 7.5
O=C(Oc1ccccc1)c1cccc(C(=O)Oc2ccccc2)c1 [Diphenyl isophthalate] (200 µM),CD54 surface expression induction,THP-1 [3],-2.76 ± 5
"Nc1cc(Cl)c(O)c(Cl)c1 [4-Amino-2,6-dichlorophenol] (100 µM)",CD86 surface expression induction,THP-1 [1],-14.4 ± 29
same,CD54 surface expression induction,THP-1 [3],18 ± 2
O=C(CS)Nc1ccccc1 [Thioglycolic acid anilide] (300 µM),CD54 surface expression induction,THP-1 [3],24 ± 1.8
COC(=O)Nc1nc2cc(Sc3ccccc3)ccc2[nH]1 [Fenbendazole] (100 µM),CD54 surface expression induction,THP-1 [3],-38.1 ± 4.2
CCC1OCC(COc2ccc(Oc3ccccc3)cc2)O1 (stereo not drawn) [Diofenolan] (10 µM),CD54 surface expression induction,THP-1 [3],-6.06 ± 5.8
CC(C)=CCC1C(=O)N(c2ccccc2)N(c2ccccc2)C1=O [Feprazone] (200 µM),CD86 surface expression induction,THP-1 [1],71.8 ± 44
same,CD54 surface expression induction,THP-1 [3],62.3 ± 3
"S=C(NC1CCCCC1)NC1CCCCC1 [N,N'-Dicyclohexylthiourea] (10 µM)",CD54 surface expression induction,THP-1 [3],-7.65 ± 5.2
"CCCCCCCCCCC=CC1CC(=O)OC1=O (stereo not drawn) [3-(Dodecenyl)dihydro-2,5-furandione] (200 µM)",CD54 surface expression induction,THP-1 [3],16 ± 37
O=C(O)CCCCCCCCC(=O)O [Decanedioic acid] (200 µM),CD86 surface expression induction,THP-1 [1],-3.64 ± 3
same,CD54 surface expression induction,THP-1 [3],-0.56 ± 5.1
Clc1ccc(C(Cn2ccnc2)OCc2c(Cl)cccc2Cl)c(Cl)c1 (stereo not drawn) [Isoconazole] (100 µM),CD54 surface expression induction,THP-1 [3],56.6 ± 9.5
CCCCCCCCN [n-Octylamine] (100 µM),CD54 surface expression induction,THP-1 [3],-6.09 ± 0.05
O=C(O)c1cn(C2CC2)c2cc(N3CCNCC3)c(F)cc2c1=O [Ciprofloxacin] (100 µM),CD54 surface expression induction,THP-1 [3],-14.9 ± 5.8
CC(C)CC(NC(=O)OCC1c2ccccc2-c2ccccc21)C(=O)O (stereo in doubt) [N-(9-Fluorenylmethoxycarbonyl)-L-leucine] (100 µM),CD86 surface expression induction,THP-1 [1],-11.4 ± 2.7
same,CD54 surface expression induction,THP-1 [3],-11.5 ± 0.49
CCN(CC)c1ccc(C(=O)c2ccccc2C(=O)O)c(O)c1 [2-[4-(Diethylamino)-2-hydroxybenzoyl]benzoic acid] (10 µM),CD54 surface expression induction,THP-1 [3],-5.88 ± 5
COc1cccc2c1C(=O)c1c(O)c3c(c(O)c1C2=O)C[C@@](O)(C(=O)CO)C[C@@H]3O[C@H]1C[C@H](N)[C@H](O)[C@H](C)O1 [Doxorubicin*] (10 µM),CD54 surface expression induction,THP-1 [3],187 ± 27
Oc1ccc(/C=C/c2cc(O)cc(O)c2)cc1 [Resveratrol] (100 µM),CD54 surface expression induction,THP-1 [3],1.74 ± 6.8
